Data from PubChem BioAssay (NCI).
Compounds without any hit were thinned out: in the full panel of roughly 79,000, 15% have a hit. Calls of active or inactive are those of the source. No stated cut-off is given here; in the data, active means growth inhibition above about 70%; inactive means the rest.

Tests used:
[1] = NCI Yeast Anticancer Drug Screen. Data for the mec2-1 strain (AID 157); settings: S. cerevisiae mec2-1 strain, hits give high values
Method in brief: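 Strain: mec2-1 (DNA repair/cell cycle alteration). Compound exposure, then growth measured; inhibition expressed relative to vehicle.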

[2] = NCI Yeast Anticancer Drug Screen. Data for the rad14 strain (AID 159);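 further: 0% = growth of vehicle-treated control cultures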; settings: S. cerevisiae rad14 strain growth inhibition, hits give high values
Method in brief: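 Inhibition of growth is reported for a repair-deficient yeast mutant following compound treatment, calculated relative to cultures that received vehicle.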

[3] = NCI Yeast Anticancer Drug Screen. Data for the sgs1 mgt1 strain (AID 161);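 further: 0% = growth of cultures given vehicle only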; settings: S. cerevisiae sgs1 mgt1 strain, hits give high values
Method in brief: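 Mutant yeast exposed to compound; growth scored against vehicle-only wells.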

[4] = NCI Yeast Anticancer Drug Screen. Data for the CLN2oe strain (AID 163);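 further: 0% = growth of vehicle-only control cultures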; settings: S. cerevisiae CLN2oe strain, hits give high values
Method in brief: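 Growth of a genetically modified yeast strain is measured after compound exposure and compared with cultures given vehicle alone.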

[5] = NCI Yeast Anticancer Drug Screen. Data for the cln2 rad14 strain (AID 165);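 further: 0% = growth equal to vehicle treated cultures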; settings: S. cerevisiae cln2 rad14 strain, hits give high values
Method in brief: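 Compounds are applied to the cln2 rad14 yeast strain, and growth is then compared with that of vehicle-treated cultures to give inhibition.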

[6] = NCI Yeast Anticancer Drug Screen. Data for the bub3 strain (AID 167); settings: S. cerevisiae bub3 mutant strain, hits give high values
Method in brief: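 Mutant yeast screening strain plus compound; vehicle-treated cultures serve as the 0% inhibition reference.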

[7] = NCI Yeast Anticancer Drug Screen. Data for the wt2 strain (AID 169); settings: S. cerevisiae wt2 strain growth inhibition, hits give high values
Method in brief: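 This strain belongs to a panel of yeast strains with defined genetic alterations in DNA damage repair or cell cycle control. Compounds are applied, and growth inhibition is measured against vehicle-treated cultures.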

[8] = NCI Yeast Anticancer Drug Screen. Data for the mlh1 strain (AID 171);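 further: 0% = growth of vehicle-treated control cultures of the same strain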; settings: S. cerevisiae mlh1 strain growth inhibition, hits give high values
Method in brief: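 Growth of the mutant yeast strain after compound exposure, expressed as inhibition relative to vehicle-only controls.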

[9] = NCI Yeast Anticancer Drug Screen. Data for the sgs1 strain (AID 173);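 further: 0% = growth of vehicle-only control cultures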; settings: S. cerevisiae sgs1 mutant, hits give high values
Method in brief: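 Growth of a yeast strain bearing a defined genetic alteration is measured after compound treatment. Inhibition is expressed relative to vehicle-only controls.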

[10] = NCI Yeast Anticancer Drug Screen. Data for the mlh1 rad18 strain (AID 175); settings: S. cerevisiae mlh1 rad18 strain growth inhibition, hits give high values
Method in brief: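 Read-out is yeast growth inhibition, calculated against vehicle-only controls. The compound was applied to a strain engineered with DNA damage repair alterations.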

[11] = NCI Yeast Anticancer Drug Screen. Data for the rad18 strain (AID 177); settings: S. cerevisiae rad18 mutant growth inhibition, hits give high values
Method in brief: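 Growth of the mutant yeast strain after compound exposure, normalised to vehicle-only cultures.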

[12] = NCI Yeast Anticancer Drug Screen. Data for the rad52 strain (AID 147);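 further: 0% = growth of vehicle-treated control cultures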; settings: S. cerevisiae rad52 mutant growth inhibition, hits give high values
Method in brief: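 Compounds are applied to a genetically defined yeast strain lacking normal DNA damage repair, and inhibition of growth is expressed relative to cultures given vehicle only.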

[13] = NCI Yeast Anticancer Drug Screen. Data for the wt1 strain (AID 149);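 further: 0% = growth of vehicle-treated wt1 cultures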; settings: S. cerevisiae wt1 strain (SPY 50644) growth inhibition, hits give high values
Method in brief: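 Each compound is tested on wt1 yeast and the loss of growth versus vehicle gives the inhibition value.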

[14] = NCI Yeast Anticancer Drug Screen. Data for the rad50EPP+ strain (AID 151);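 further: 0% = growth of vehicle-treated control cultures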; settings: S. cerevisiae rad50 mutant strain, hits give high values
Method in brief: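 Compounds were applied to the rad50EPP+ yeast strain, which bears a defined DNA repair alteration, and growth inhibition was determined relative to vehicle-treated cultures.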

[15] = NCI Yeast Anticancer Drug Screen. Data for the mgt1 strain (AID 153); settings: S. cerevisiae mgt1 mutant growth inhibition, hits give high values
Method in brief: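 Strain: mgt1 yeast, one of a set carrying defined DNA damage repair or cell cycle control alterations. Compound-treated growth compared with vehicle.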

[16] = NCI Yeast Anticancer Drug Screen. Data for the rad50 strain (AID 155);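 further: 0% = growth of vehicle-only cultures of the same strain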; settings: S. cerevisiae rad50 strain growth inhibition, hits give high values
Method in brief: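 Vehicle-treated cultures provide the reference for the growth inhibition reported for compound-exposed, repair-deficient yeast.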

[17] = at 5.0 µM (retest, dose inferred, filed as 0.5)
[18] = at 50.0 µM (retest, dose inferred, filed as 5.0)

Measured: growth inhibition

C/C1=C/C2OC(=O)C3(C)C2C(CC2(C)OC1=CC2=O)OC3(O)C(C)C (stereo unspecified)
inactive: [1]; [17] 18% | [1]; at 11.0 µM -27% | [1]; at 33.0 µM -18% | [1]; [18] 24% | [1]; at 50.0 µM -27.4% | [1]; at 100.0 µM -24% | [2]; at 1.2 µM -27% | [2]; at 3.7 µM -20% | [2]; at 11.0 µM -34% | [2]; at 33.0 µM -39% | [2]; at 100.0 µM -16% | [3]; [17] 21% | [4]; at 1.2 µM 4% | [4]; at 3.7 µM 22% | [4]; at 11.0 µM 13% | [4]; at 33.0 µM 0% | [4]; at 100.0 µM 10% | [5]; [17] 27% | [5]; [18] 29% | [5]; at 50.0 µM 7.4% | [6]; at 1.2 µM -8% | [6]; at 3.7 µM -19% | [6]; [17] 22% | [6]; at 11.0 µM -20% | [6]; at 33.0 µM -35% | [6]; [18] 16% | [6]; at 50.0 µM -16.7% | [6]; at 100.0 µM -28% | [7]; at 1.2 µM 8% | [7]; at 3.7 µM 21% | [7]; at 11.0 µM 27% | [8]; at 1.2 µM 21% | [8]; at 3.7 µM 5% | [8]; at 11.0 µM 31% | [8]; at 33.0 µM 60% | [9]; at 1.2 µM 5% | [9]; at 3.7 µM -1% | [9]; at 11.0 µM 26% | [10]; [17] 24% | [10]; [18] 32% | [10]; at 50.0 µM -6.1% | [11]; at 1.2 µM -6% | [11]; at 3.7 µM -33% | [11]; at 11.0 µM -38% | [11]; at 33.0 µM -44% | [11]; at 100.0 µM -37%
active: [3]; [18] 87% | [3]; at 50.0 µM 82.4% | [7]; at 33.0 µM 79% | [7]; at 100.0 µM 91% | [8]; at 100.0 µM 90% | [9]; at 33.0 µM 72% | [9]; at 100.0 µM 92%

O=c1c2ccccc2nc(-c2cccc([N+](=O)[O-])c2)n1O
inactive: [12]; at 1.2 µM 17% | [12]; at 3.7 µM 45% | [13]; at 1.2 µM 12% | [13]; at 3.7 µM 21% | [13]; at 11.0 µM 60% | [14]; at 1.2 µM -9% | [14]; at 3.7 µM -5% | [14]; at 11.0 µM 13% | [14]; at 33.0 µM 35% | [14]; at 100.0 µM 65% | [15]; at 1.2 µM 13% | [15]; at 3.7 µM 21% | [15]; at 11.0 µM 52% | [16]; at 1.2 µM 14% | [16]; at 3.7 µM 31% | [16]; [17] 12% | [1]; at 1.2 µM 14% | [1]; at 3.7 µM 19% | [1]; [17] 7% | [1]; at 11.0 µM 37% | [1]; at 33.0 µM 58% | [1]; at 100.0 µM 68% | [2]; at 1.2 µM 36% | [3]; [17] 26% | [4]; at 1.2 µM 6% | [4]; at 3.7 µM 15% | [4]; at 11.0 µM 33% | [4]; at 33.0 µM 46% | [4]; at 100.0 µM 51% | [5]; [17] -20% | [6]; at 1.2 µM -4% | [6]; at 3.7 µM 5% | [6]; at 11.0 µM 43% | [6]; at 33.0 µM 59% | [7]; at 1.2 µM 25% | [7]; at 3.7 µM 49% | [8]; at 1.2 µM 16% | [8]; at 3.7 µM 29% | [9]; at 1.2 µM 37% | [10]; [17] 21% | [11]; at 1.2 µM 37% | [11]; at 3.7 µM 64%
active: [12]; at 11.0 µM 83% | [12]; at 33.0 µM 91% | [12]; at 100.0 µM 91% | [13]; at 33.0 µM 84% | [13]; at 100.0 µM 90% | [15]; at 33.0 µM 85% | [15]; at 100.0 µM 90% | [16]; at 11.0 µM 76% | [16]; at 33.0 µM 89% | [16]; [18] 97% | [16]; at 50.0 µM 97.8% | [16]; at 100.0 µM 91% | [1]; [18] 95% | [1]; at 50.0 µM 97.7% | [2]; at 3.7 µM 73% | [2]; at 11.0 µM 93% | [2]; at 33.0 µM 97% | [2]; at 100.0 µM 97% | [3]; [18] 97% | [3]; at 50.0 µM 98% | [5]; [18] 76% | [5]; at 50.0 µM 87.2% | [6]; [17] 71% | [6]; [18] 96% | [6]; at 50.0 µM 84.8% | [6]; at 100.0 µM 70% | [7]; at 11.0 µM 87% | [7]; at 33.0 µM 94% | [7]; at 100.0 µM 95% | [8]; at 11.0 µM 71% | [8]; at 33.0 µM 78% | [8]; at 100.0 µM 90% | [9]; at 3.7 µM 72% | [9]; at 11.0 µM 91% | [9]; at 33.0 µM 94% | [9]; at 100.0 µM 95% | [10]; [18] 98% | [10]; at 50.0 µM 98.1% | [11]; at 11.0 µM 88% | [11]; at 33.0 µM 92% | [11]; at 100.0 µM 92%
